{"source": "the supplement of paper PMC3484114", "note": "± gives the standard deviation."}
{"test_system": "OVCAR-3-derived ovarian cancer stem-like cells (spheroids)", "test": "cell growth relative to untreated control; higher = more growth (less inhibition)", "settings": "2.29 µM; 96 h", "in_short": "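After trypsin dissociation, OVCAR-3 spheroid-derived stem-like cells were placed in ultra-low attachment 96-well plates at 50,000 cells/mL in stem cell medium and preincubated for 24 h. Treatment at 2.29 uM followed for 96 h at 37°C, 5% CO2, with 4 replicate wells per compound. A 4 h TOX8 resazurin fluorescence read (ex 560/em 590 nm) gave viability, from which percent growth relative to untreated wells was derived after blank subtraction and Grubbs outlier removal.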", "units": {"cell growth": "%"}}
{"smiles": "Nc1ccc(OCCCc2c(-c3ccccc3)nc(N)[nH]c2=O)cc1", "cell growth": "82.7 ± 20"}
{"smiles": "Cc1nc(N)nc(N)c1-c1ccc(Cl)c(Cl)c1", "cell growth": "102 ± 13"}
{"smiles": "CN1c2c(nc(N)[nH]c2=O)NCC1CCNc1ccc(C(=O)NC(CCC(=O)O)C(=O)O)cc1", "note": "(centres undefined)", "cell growth": "101 ± 20"}
{"smiles": "Cc1c(Cl)ccc2c1NC(=O)C2(O)C(C(=O)c1ccccc1)c1ccccc1", "note": "(centres undefined)", "cell growth": "107 ± 48"}
{"smiles": "O=C(Nc1ccc2c(c1)oc(=O)c1ccccc12)C(Cl)Cl", "cell growth": "10.2 ± 2.1"}
{"smiles": "CC(=O)/C(C)=N/NC(=O)c1ccccc1O", "cell growth": "98.3 ± 20"}
{"smiles": "CCN(CC)CCCC(C)NC(=O)c1ccc2c(c1)C(=O)c1ccccc1C2=O", "note": "(centres undefined)", "cell growth": "35.6 ± 15"}
{"smiles": "O=C(O)CC(NC(=O)CP(=O)(O)O)C(=O)O", "note": "(centres undefined)", "cell growth": "106 ± 16"}
{"smiles": "Cc1cccc(Cl)c1NC(=O)/C=C/c1ccccc1", "cell growth": "102 ± 14"}
{"smiles": "Nc1nc(N)c2ncn(-c3ccccc3)c2n1", "cell growth": "162 ± 19"}
{"smiles": "CC(C)CC(NC(=O)OCc1ccccc1)C(=O)NC(Cc1ccccc1)C(=O)CCl", "note": "(centres undefined)", "cell growth": "92.9 ± 35"}
{"smiles": "O=C(CC(=O)c1ccccc1)CC(O)(c1ccccc1)c1ccccc1", "cell growth": "124 ± 18"}
{"smiles": "COC(=O)NC1C(C)OC(OC2C/C=C(/C)C3C=CC4C(OC5CC(OC6CC(O)C(OC7CC(O)C(OC)C(C)O7)C(C)O6)C(O)C(C)O5)C(C)CC(C)C4C3(C)/C(O)=C3\\C(=O)OC4(CC(C)C(CO)=CC4/C=C\\2C)C3=O)CC1(C)[N+](=O)[O-]", "note": "(centres undefined)", "cell growth": "105 ± 34"}
{"smiles": "C=C1C(=O)C23CC[C@@H]4C(C)(C(=O)OC)CCCC4(C)[C@@H]2CCC1(O)C3", "note": "(some centres undefined)", "cell growth": "13 ± 5.5"}
{"smiles": "Nc1nc2n[nH]nc2c(=O)[nH]1", "cell growth": "91.6 ± 14"}
{"smiles": "Oc1[nH]c2ccccc2c1N=Nc1nc(-c2ccc(Br)cc2)cs1", "cell growth": "81.5 ± 29"}
{"smiles": "O=[N+]([O-])c1ccccc1S(=O)(=O)c1ccccc1[N+](=O)[O-]", "cell growth": "77.1 ± 18"}
{"smiles": "COc1cc(/C=C(\\OC(C)=O)c2ccc3c(c2)OCO3)cc(OC)c1OC", "cell growth": "162 ± 58"}
{"smiles": "CCOC(=O)/N=C(\\N)SCc1ccccc1", "cell growth": "78.4 ± 11"}
{"smiles": "CCCCCCCCCCCCCCCC[N+](C)(C)Cc1ccc(F)cc1", "cell growth": "54.1 ± 9.8"}
{"smiles": "O=C1Nc2ccc(Br)cc2/C1=C\\C(=O)c1ccccc1", "cell growth": "96.9 ± 11"}
{"smiles": "O=C(CC1(O)C(=O)Nc2c(Cl)ccc(Cl)c21)c1ccc(Cl)cc1", "note": "(centres undefined)", "cell growth": "142 ± 53"}
{"smiles": "COc1ccc(Cc2nc3ccccc3s2)cc1OC", "cell growth": "98.9 ± 21"}
{"smiles": "COC(=O)C1(C)CCCC2(C)c3cc(OC)ccc3C(=O)C(Br)C12", "note": "(centres undefined)", "cell growth": "89.4 ± 39"}
{"smiles": "CCCCCC/C=C\\CCCCCCCCCc1cccc(OC)c1O", "cell growth": "115 ± 69"}
{"smiles": "O=C1C(Br)=C(Br)C(=O)c2ccccc21", "cell growth": "3.3 ± 4"}
{"smiles": "Cc1ccc(NC(=S)C#N)c(C)c1", "cell growth": "89.9 ± 27"}
{"smiles": "COc1ccc(C(=O)/C(Br)=C\\C(=O)O)cc1", "cell growth": "75.5 ± 16"}
{"smiles": "O=c1ncccn1C1OC(CO)C(O)C1F", "note": "(centres undefined)", "cell growth": "113 ± 22"}
{"smiles": "COC(=O)Nc1nc2ccc(Br)cc2[nH]1", "cell growth": "107 ± 23"}
{"smiles": "CCN(CC)CCCNc1ncc(C)c2[nH]c3ccncc3c12", "cell growth": "82.7 ± 8.6"}
{"smiles": "CCOC(=O)Nc1cc2c(c(N)n1)N=C(c1ccccc1)CN2", "cell growth": "89.9 ± 15"}
{"smiles": "CC1=CC(=O)c2ccccc2C1=O", "cell growth": "89.6 ± 9.4"}
{"smiles": "COc1ccc2c(c1)C=C([N+](=O)[O-])C(C1OC(C)(C)OC1C1COC(C)(C)O1)O2", "note": "(centres undefined)", "cell growth": "84.6 ± 23"}
{"smiles": "O=C(C[n+]1ccc2ccccc2c1)c1ccc2ccc3ccccc3c2c1", "cell growth": "95.1 ± 31"}
{"smiles": "COc1ccc2nc(C)cc(NCCCCCCCCCNc3cc(C)nc4ccc(OC)cc34)c2c1", "cell growth": "75.9 ± 37"}
{"smiles": "O=C1NC(c2cccc3ccccc23)Nc2ccccc21", "note": "(centres undefined)", "cell growth": "34.9 ± 6.6"}
{"smiles": "Nc1nc(N)c(-c2cccc(C(F)(F)F)c2)c(Cc2cccc(C(F)(F)F)c2)n1", "cell growth": "114 ± 34"}
{"smiles": "CC(=O)OCc1c2ccccc2c(C)c2c1cc(F)c1ccccc12", "cell growth": "85.4 ± 9.4"}
